Measurements taken from PubChem BioAssay (NCI).
The panel holds about 83,000 compounds, 20% with a hit somewhere; the sample as a whole holds those more often.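 Results are percent growth after 48 hours of single-concentration exposure. 100 means growth as in untreated cells, lower positive values show inhibition; negative values down to -100 show cell death.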 Activity calls are given as the source filed them. The calls were made as follows: active = growth percent below 10; inactive = the rest.

system: HL-60(TB) leukemia; experiment: NCI-60 one-dose screen, 48 h (100 = growth as untreated, 0 = no growth, -100 = all killed); conditions: 10 µM unless noted

Row | SMILES | growth
1 | O=C(c1ccc(O)c(C(=O)N2Cc3ccc(OCCC[P+](c4ccccc4)(c4ccccc4)c4ccccc4)cc3C2)c1)N1Cc2cccc(F)c2C1 | 57.8% (inactive)
2 | COc1ccc(NC(=O)CSc2nnc(-c3ccc4nc(-c5ccccc5)[nH]c4c3)o2)cc1 | 101% (inactive)
3 | N#Cc1cccc(/C(N)=N/C(N)=N/c2nc3ccccc3s2)c1 | 4.28% (active)
4 | COc1ccccc1/C=C1\Oc2ccc(O)c(O)c2C1=O | 76.1% (inactive)
5 | COc1cc2nc(Cl)nc(Nc3cccc(C4=Nc5c(N)nc(N)nc5NC(c5ccc(Cl)cc5)C4)c3)c2cc1OC (stereo not given) | -30.3% (active)
6 | CN1CC[C@@H]2[C@@]3(C)CC[C@H](O)C(C)(C)[C@@H]3CC[C@@]2(C)[C@]2(C)CC[C@@]3(CO)CCC(C)(C)C[C@@H]3C12 (stereo not given in full) | 79.6% (inactive)
7 | C=C(C)C(=O)O[C@H]1C[C@@]2(C)OC(=CC2=O)/C(C)=C\[C@H]2OC(=O)C(=C)[C@H]12 | -20.9% (active)
8 | CS(=O)(=O)Nc1cc(-c2ccc3ncc(C#N)c(NCc4ccccc4O)c3c2)cnc1Cl | 12.4% (inactive)
9 | CNC(=O)c1cc(Oc2ccc3nc(NC(=O)c4cc(N5CCOCC5)cc(C(F)(F)F)c4)sc3c2)ccn1 | 68% (inactive)
10 | NS(=O)(=O)c1ccc(Nc2nc(N/N=C/c3ccc(Cl)cc3)nc(Nc3ccccc3)n2)cc1 | 72.5% (inactive)
11 | Cc1c(Cl)cccc1S(=O)(=O)Nc1ccc2c(c1)C(=O)N(C1CCC(=O)NC1=O)C2=O (stereo not given) | -7.01% (active)
12 | CC1OC(O[C@@H]2[C@H](O)C(CO)OC(O[C@H]3COC(O[C@H]4CC[C@]5(C)[C@H]6CC[C@]78OC[C@@]9(CCC(C)(C)C[C@H]97)[C@H](O)C[C@@]8(C)[C@]6(C)CC[C@H]5C4(C)C)[C@@H](OC4OC(CO)[C@@H](O)[C@@H](O)[C@@H]4O)[C@@H]3O)[C@H]2OC2OC[C@@H](O)[C@@H](O)[C@@H]2O)[C@@H](O)[C@@H](O)[C@H]1O (stereo not given in full) | -61.4% (active)
13 | O=C(CSc1nnc(-c2ccc(Cl)cc2)n1-c1ccccc1)Nc1cccc(Cl)c1 | 89.8% (inactive)
14 | CC1(C)CC[C@]2(C(=O)N3CCOCC3)CC[C@]3(C)C(=CC[C@@H]4[C@@]5(C)C/C(=C/c6ccco6)C(=O)C(C)(C)[C@@H]5CC[C@]43C)[C@@H]2C1 | 57.2% (inactive)
15 | O=C(/C=C/c1ccccc1Cl)Nc1ncc(Cc2cc(Cl)ccc2Cl)s1 | 3.08% (active)
16 | O=S(=O)(NCCCNc1nccc(-c2[nH]c(-c3ccccc3)nc2-c2ccc(Cl)c(O)c2)n1)c1ccc(Br)cc1 | 13.1% (inactive)
17 | O=C(NCCCCCCNC(=O)c1c2c(nc3ccccc13)-c1cccnc1SC2)c1c2c(nc3ccccc13)-c1cccnc1SC2 | 24% (inactive)
18 | N#Cc1cccc(CN2CCC3=C(C2)C(=O)N(Cc2ccc(Cl)cc2)C2=NCCN23)c1 | 16.2% (inactive)
19 | Brc1ccc(-c2cc(-c3ccc4c(c3)OCCO4)n[nH]2)s1 | 3.16% (active)
20 | COc1c(N2CC3CCCNC3C2)c(F)cc2c(=O)c(C(=O)N/N=C/c3ccc(N(C)C)cc3)cn(C3CC3)c12 (stereo not given) | 78.5% (inactive)

Row | SMILES | growth
21 | CN(C)CC(=O)Nc1nc(-c2cccc(NS(=O)(=O)c3cccc4c(N(C)C)cccc34)c2)cs1 | 80.8% (inactive)
22 | CCCc1[nH]c(-c2cc(N)ccc2Cl)c2c1C(=O)CCCC2 | 92.4% (inactive)
23 | O=C(/C=C/Nc1ccc(S(=O)(=O)O)cc1)c1ccc(F)cc1 | 102% (inactive)
24 | O=C(COc1ccc(/C=C2\SC(=O)NC2=O)cc1)Nc1ccc(C(=O)/C=C/c2cc3ccccc3nc2Cl)cc1 | 79.6% (inactive)
25 | CC(=O)Nc1ccc(NC(=O)Nc2cccc(-c3nc(-c4ccc(NC(=O)c5cccs5)cc4Cl)no3)c2)cc1C(F)(F)F | 5.88% (active)
26 | CC(C)=CCc1c(O)c(CC=C(C)C)c2c(c1O)C(=O)C1=C[C@@H]3C[C@H]4C(C)(C)O[C@@](C/C=C(\C)C(=O)O)(C3=O)[C@@]14O2 | -14.1% (active)
27 | CNc1ncc2cc(-c3ccc(-c4ncccc4F)cc3Cl)c(=O)n(CC3OCC(N)CO3)c2n1 (stereo not given) | 20.5% (inactive)
28 | CCNC(=O)Oc1ccc(/C(=C(/C)c2ccccc2)c2ccc(OCCN3CCCC3)cc2)cc1 | 50.7% (inactive)
29 | NC(=O)c1cccc(C#CCNC[C@H]2C[C@@H](n3ccc4c(Cl)ncnc43)[C@H](O)[C@@H]2O)c1 | 102% (inactive)
30 | C/C(=N/NC(N)=S)c1ccc(Nc2nc(SCC(C)C)nc(-c3ccc(F)cc3)c2C#N)cc1 | 73.9% (inactive)
31 | O=C(Nc1cc(F)cc2cccnc12)c1cnc(N2CCOCC2)cn1 | 36.9% (inactive)
32 | C=CCn1c(SCC(=O)c2ccc(OC)cc2)nnc1-c1ccc(OC)cc1 | 90.8% (inactive)
33 | N#C/C(=C\c1ccc(Cl)cc1Cl)C(N)=O | 90.9% (inactive)
34 | O=C(Cn1c(-c2ccccc2)nc2cc(Cl)c(Cl)cc21)N=Nc1c(O)[nH]c2ccc(Cl)cc12 | 92.1% (inactive)
35 | Clc1ccc2oc3c(NCCCn4ccnc4)c4ccccc4nc3c2c1 | 29% (inactive)
36 | COc1ccc(/C=N/NC(=O)c2[nH]c3ccc(Br)cc3c2-c2ccccc2)s1 | -44.2% (active)
37 | COc1ccc2[nH]cc(-c3nc(N)nnc3-c3cn(C)c4ccc(Br)cc34)c2c1 | -26.6% (active)
38 | CC(C)=CCc1c2c(c(O)c3c1O[C@]14C(=C[C@@H]5C[C@H]1C(C)(C)O[C@@]4(C/C=C(/C)C(=O)O)C5=O)C3=O)CC(O)C(C)(C)O2 (stereo not given in full) | -17.2% (active)
39 | O=C1Nc2ccc(Br)cc2/C1=N\c1nnc(-c2ccc(Cl)cc2)o1 | 11.1% (inactive)
40 | N/C(=N\C(N)=N\c1nc2ccccc2s1)c1ccc(Cl)cc1 | 90.3% (inactive)
